According to PubChem BioAssay AID1159580 (chemical genetic matrix, 2015):
Values joined by “and” are separate entries in the source; they are usually repeats but may differ in a detail not shown here. Equal values may be shown once. Among all 5,500 compounds or so, about 2,000 (36%) were called active. About 18% were inconclusive and are not listed. No stated cut-off is given here; in the data, active means normalized growth mostly below about 0.91 (no sharp cut-off); inconclusive means no clear call, values can overlap the other calls; inactive means mostly above about 0.92. This is one part of the list.

Assay: chemical genetic growth profiling, strain panel (AID 1159580);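 further: tested at 20 µM; growth read once vehicle control cultures reached saturation at 30 °C; 1 = growth at the plate median or of vehicle wells; lower values mean less growth of the strain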
Conditions: S. cerevisiae deletion strains, growth OD

Measured: normalized growth

Cc1onc(-c2ccccc2)c1C(=O)NC1C(=O)N2[C@@H]1SC(C)(C)[C@@H]2C(=O)O (some centres not stated)
inactive: locus YAL013W, strain DEP1, hits give low values 1.01 | locus YAL021C, strain ccr4, hits give low values 1.02 | locus YAL026C, strain drs2, hits give low values 1.01 | locus YAL030W, strain snc1, hits give low values 1.02 | locus YBL061C, strain skt5, hits give low values 1.02 | locus YBR009C, strain hhf1, hits give low values 1.02 | locus YBR021W, strain FUR4, hits give low values 0.99 | locus YBR023C, strain chs3, hits give low values 1.02 | locus YBR171W, strain sec66, hits give low values 1.02 | locus YBR229C, strain ROT2, hits give low values 1 | locus YBR231C, strain swc5, hits give low values 1.01 | locus YBR279W, strain paf1, hits give low values 1.01 | locus YCL011C, strain gbp2, hits give low values 1.03 | locus YCL016C, strain dcc1, hits give low values 1.06 | locus YCL029C, strain bik1, hits give low values 1.02 | locus YCL061C, strain MRC1, hits give low values 1.02 | locus YCL069W, strain vba3, hits give low values 1.02 | locus YCR088W, strain abp1, hits give low values 1.02 | locus YDL005C, strain med2, hits give low values 1.01 | locus YDL035C, strain GPR1, hits give low values 1 | locus YDL040C, strain nat1, hits give low values 1.01 | locus YDL074C, strain BRE1, hits give low values 1.03 | locus YDL101C, strain DUN1, hits give low values 1.02 | locus YDL134C, strain PPH21, hits give low values 1 | locus YDL185W, strain tfp1, hits give low values 1.01 | locus YDL192W, strain arf1, hits give low values 1.01 | locus YDR001C, strain nth1, hits give low values 1.01 | locus YDR069C, strain doa4, hits give low values 1.01 | locus YDR101C, strain arx1, hits give low values 1.01 | locus YDR137W, strain rgp1, hits give low values 1.04 | locus YDR150W, strain NUM1, hits give low values 1.01 | locus YDR159W, strain sac3, hits give low values 1 | locus YDR162C, strain NBP2, hits give low values 1.01 | locus YDR195W, strain ref2 0.996 | locus YDR297W, strain sur2, hits give low values 1.01 | locus YDR318W, strain mcm21, hits give low values 1.01 | locus YDR334W, strain swr1, hits give low values 1.02 | locus YDR335W, strain msn5, hits give low values 1.02 | locus YDR388W, hits give low values 1.01 | locus YDR392W, strain spt3, hits give low values 0.959 | locus YDR502C, strain sam2, hits give low values 1.01 | locus YEL003W, strain gim4, hits give low values 0.988 | locus YEL037C, strain rad23, hits give low values 1.01 | locus YEL061C, strain CIN8 (second series), hits give low values 1 | locus YEL061C, strain CIN8, hits give low values 1.01 | locus YER015W, strain faa2, hits give low values 1.01 | locus YER016W, strain bim1, hits give low values 1.03 | locus YER110C, hits give low values 1.01 | locus YER111C, strain swi4, hits give low values 1.01 | locus YER155C, strain BEM2 (second series), hits give low values 1.02 | locus YER155C, strain BEM2, hits give low values 1.01 | locus YER167W, strain BCK2, hits give low values 1.01 | locus YFR010W, strain ubp6, hits give low values 1.01 | locus YGL078C, strain dbp3, hits give low values 0.998 | locus YGL086W, strain mad1, hits give low values 0.991 | locus YGL167C, strain pmr1, hits give low values 1.02 | locus YGL173C, strain kem1, hits give low values 1.01 | locus YGL227W, strain vid30, hits give low values 1.02 | locus YGL240W, strain doc1, hits give low values 1.02 | locus YGL248W, strain PDE1, hits give low values 1 | locus YGL253W, strain hxk2, hits give low values 1.02 | locus YGR078C, strain PAC10, hits give low values 1.02 | locus YGR135W, strain pre9, hits give low values 1.01 | locus YGR229C, strain SMI1, hits give low values 1 | locus YGR252W, strain gcn5, hits give low values 0.939 | locus YHR027C, strain rpn1, hits give low values 1.02 | locus YHR030C, strain SLT2, hits give low values 1.01 and 0.989 | locus YHR079C, strain IRE1 (second series), hits give low values 1.01 | locus YHR079C, strain IRE1, hits give low values 0.965 | locus YHR094C, strain hxt1, hits give low values 1.01 | locus YHR129C, strain ARP1, hits give low values 1.01 | locus YHR142W, strain chs7, hits give low values 1.02 | locus YHR200W, strain rpn10, hits give low values 1.02 | locus YIL066C, strain RNR3, hits give low values 1.01 | locus YIL073C, strain SPO22, hits give low values 1.01 | locus YIL125W, strain kgd1, hits give low values 1.01 | locus YIR030C, strain dcg1, hits give low values 1.02 | locus YJL092W, strain hpr5, hits give low values 1.02 | locus YJL095W, strain BCK1 (second series), hits give low values 1.02 | locus YJL095W, strain BCK1, hits give low values 1.01 and 0.989 | locus YJL115W, strain asf1, hits give low values 1.01 | locus YJL129C, strain trk1, hits give low values 0.994 | locus YJL134W, strain LCB3, hits give low values 1.01 | locus YJL154C, strain vps35, hits give low values 1.02 | locus YJL164C, strain tpk1, hits give low values 1.02 | locus YJL166W, strain qcr8, hits give low values 1.03 | locus YJL168C, strain set2, hits give low values 1 | locus YJL187C, strain SWE1 (second series), hits give low values 1.01 | locus YJL187C, strain SWE1, hits give low values 1.02 | locus YJR043C, strain POL32, hits give low values 1.02 | locus YJR066W, strain TOR1, hits give low values 0.933
active: locus YHR013C, strain ard1, hits give low values 1.22 [resistant]
